From the supplement of paper PMC10849652
Of roughly 8,800 targets only a part is listed; those with a hit were picked by preference. About 0.5% of all pairs of compound and target were hits.

Experiments:
Test in all cases: log2 fold change, soluble protein after heating vs DMSO (PISA); higher = thermal stabilisation; K562 lysate, 10 uM; active = over 0.2 and 3.5 SD of the protein, either way, in both replicates (recomputed)
[1] = compound: C1=CC=C(C=C1)[C@H](COC2=CC3=C(C=C2)NC(=O)N3)NC(=O)C4=CC=CN(C4=O)CC5=CC(=C(C=C5)F)F
Summary of the method: (§1)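 Following dounce homogenisation of K562 pellets in PBS pH 7.4 with 1 mM MgCl2, crude extract at 1 mg/mL protein was incubated for 30 min with 10 μM compound. Aliquots were then heated for 3 min over 48°C-58°C and pooled, NP-40 was added to 0.5% at 4°C, and soluble protein was recovered as the supernatant at 21,000xg for 90 min. Channel-sum-equalised TMTpro 16plex LC-MS/MS quantified this protein. Each value, from duplicates, is a log-two fold change in thermal stability relative to solvent controls.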

[2] = compound: CC1=C(SC2=C1C(=N[C@H](C3=NN=C(N32)C)CC(=O)N)C4=CC=C(C=C4)Cl)C
Summary of the method: as §1

[3] = compound: CC1=C2C(=CC=C1)N=C(N(C2=O)C3=CC=CC=C3C)CN4C=NC5=C(N=CN=C54)N
Summary of the method: as §1

[4] = compound: Cc1sc2c(c1C)C(c1ccc(Cl)cc1)=N[C@@H](CC(=O)OC(C)(C)C)c1nnc(C)n1-2
Summary of the method: as §1

[5] = compound: c1ccc([C@@H]2C[C@H]2NC2CCNCC2)cc1
Summary of the method: as §1

Measured: log2 fold change

PIKFYVE (UniProt Q9Y2I7)
inactive: [1] -0.005 | [2] 0.007 | [3] 0.016 | [4] 0.054 | [5] -0.03

PRKDC (UniProt P78527)
inactive: [1] -0.073 | [2] -0.123 | [3] -0.064 | [4] 0.028 | [5] -0.048

PCBP2 (UniProt F8W0G4)
inactive: [1] 0.16 | [2] 0.052 | [3] 0.043 | [4] 0.103

PCBP2 isoform 8 (UniProt Q15366)
inactive: [1] 0.098 | [2] 0.065 | [3] -0.038 | [4] -0.044 | [5] -0.101

PDCD4 (UniProt Q53EL6)
inactive: [1] -0.026 | [2] 0.005 | [3] -0.007 | [4] 0.002 | [5] 0.001

PHKA2 (UniProt P46019)
inactive: [1] -0.111 | [2] 0.028 | [3] 0.052 | [4] 0.021 | [5] 0.038

PDE2A (UniProt O00408)
inactive: [1] 0.012 | [2] 0.067 | [3] 0.163 | [4] 0.039 | [5] 0

PCBP3 (UniProt P57721)
inactive: [1] -0.028 | [2] 0.014 | [3] -0.026 | [4] 0.021 | [5] 0

PHACTR4 isoform 2 (UniProt Q8IZ21)
inactive: [1] 0.03 | [2] 0 | [3] 0.014 | [4] 0.028 | [5] 0.264

PDIA4 (UniProt P13667)
Chain of UniProt P13667 (P13667 whole entry, looked up): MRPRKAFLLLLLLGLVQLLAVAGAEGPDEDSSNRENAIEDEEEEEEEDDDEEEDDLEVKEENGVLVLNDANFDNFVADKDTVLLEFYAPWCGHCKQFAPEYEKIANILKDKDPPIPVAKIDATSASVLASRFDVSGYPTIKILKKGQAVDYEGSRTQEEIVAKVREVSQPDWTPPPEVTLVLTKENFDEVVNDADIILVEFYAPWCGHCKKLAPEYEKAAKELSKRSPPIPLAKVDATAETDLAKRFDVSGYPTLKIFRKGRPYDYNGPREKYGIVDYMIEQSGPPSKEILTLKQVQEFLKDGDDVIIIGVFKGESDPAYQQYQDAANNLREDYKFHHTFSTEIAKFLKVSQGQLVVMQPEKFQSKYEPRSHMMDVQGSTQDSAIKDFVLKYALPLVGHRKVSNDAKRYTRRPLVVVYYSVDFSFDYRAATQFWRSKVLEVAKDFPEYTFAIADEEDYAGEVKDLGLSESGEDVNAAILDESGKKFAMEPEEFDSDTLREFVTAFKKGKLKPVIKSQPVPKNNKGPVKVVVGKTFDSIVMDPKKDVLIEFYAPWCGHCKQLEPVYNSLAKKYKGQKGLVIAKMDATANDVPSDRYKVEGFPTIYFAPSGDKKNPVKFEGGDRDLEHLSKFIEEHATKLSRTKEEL
inactive: [1] -0.004 | [2] -0.006 | [3] -0.009 | [4] 0.002 | [5] 0.037

PFKP (UniProt Q01813)
Chain of UniProt Q01813 (Q01813 whole entry, looked up): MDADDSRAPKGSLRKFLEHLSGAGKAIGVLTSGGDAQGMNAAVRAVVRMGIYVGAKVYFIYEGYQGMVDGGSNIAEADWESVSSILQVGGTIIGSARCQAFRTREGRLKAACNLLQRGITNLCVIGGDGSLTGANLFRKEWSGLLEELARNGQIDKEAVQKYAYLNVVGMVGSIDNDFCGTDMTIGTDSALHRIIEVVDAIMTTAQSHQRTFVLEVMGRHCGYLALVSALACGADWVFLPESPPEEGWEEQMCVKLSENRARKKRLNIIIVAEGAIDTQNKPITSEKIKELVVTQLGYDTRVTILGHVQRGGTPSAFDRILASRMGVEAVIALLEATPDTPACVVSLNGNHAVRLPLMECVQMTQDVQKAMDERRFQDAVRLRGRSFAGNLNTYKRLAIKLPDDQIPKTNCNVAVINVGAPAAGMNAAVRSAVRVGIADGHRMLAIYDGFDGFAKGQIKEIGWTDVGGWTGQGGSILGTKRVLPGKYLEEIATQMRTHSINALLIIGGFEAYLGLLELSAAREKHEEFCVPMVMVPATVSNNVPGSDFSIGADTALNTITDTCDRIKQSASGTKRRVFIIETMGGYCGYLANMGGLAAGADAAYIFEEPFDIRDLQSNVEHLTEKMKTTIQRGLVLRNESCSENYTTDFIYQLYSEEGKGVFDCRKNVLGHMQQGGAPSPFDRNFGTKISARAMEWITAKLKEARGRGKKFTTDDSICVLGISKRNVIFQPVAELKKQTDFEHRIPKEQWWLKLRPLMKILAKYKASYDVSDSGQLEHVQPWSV
inactive: [1] -0.005 | [2] 0.02 | [3] 0.043 | [4] -0.031 | [5] 0.027

PRIMPOL (UniProt Q96LW4)
inactive: [1] 0.009 | [2] 0.009 | [3] -0.015 | [4] -0.024

POLD3 (UniProt Q15054)
inactive: [1] -0.004 | [2] 0.002 | [3] 0.019 | [4] 0 | [5] 0.034

PRIM2 (UniProt P49643)
inactive: [1] 0.004 | [2] 0.026 | [3] 0.016 | [4] 0.009 | [5] 0.028

PHC1 (UniProt P78364)
inactive: [1] 0.025 | [2] 0.001 | [3] 0.041 | [4] -0.049

PPP1R8 (UniProt Q12972)
Chain of UniProt Q12972 (Q12972 whole entry, looked up): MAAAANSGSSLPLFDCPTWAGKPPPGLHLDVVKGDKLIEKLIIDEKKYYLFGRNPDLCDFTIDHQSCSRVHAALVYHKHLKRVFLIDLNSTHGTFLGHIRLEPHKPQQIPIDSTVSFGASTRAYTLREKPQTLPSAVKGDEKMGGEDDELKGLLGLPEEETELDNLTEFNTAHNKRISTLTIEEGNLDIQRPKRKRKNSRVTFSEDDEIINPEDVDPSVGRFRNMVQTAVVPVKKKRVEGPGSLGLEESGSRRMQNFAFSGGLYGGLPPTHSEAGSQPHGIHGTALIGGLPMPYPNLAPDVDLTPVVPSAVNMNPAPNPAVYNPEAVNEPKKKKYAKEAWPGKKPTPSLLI
inactive: [1] 0.006 | [2] 0.017 | [3] 0.003 | [4] 0.059 | [5] -0.142

PGGT1B (UniProt P53609)
Chain of UniProt P53609 (P53609 whole entry, looked up): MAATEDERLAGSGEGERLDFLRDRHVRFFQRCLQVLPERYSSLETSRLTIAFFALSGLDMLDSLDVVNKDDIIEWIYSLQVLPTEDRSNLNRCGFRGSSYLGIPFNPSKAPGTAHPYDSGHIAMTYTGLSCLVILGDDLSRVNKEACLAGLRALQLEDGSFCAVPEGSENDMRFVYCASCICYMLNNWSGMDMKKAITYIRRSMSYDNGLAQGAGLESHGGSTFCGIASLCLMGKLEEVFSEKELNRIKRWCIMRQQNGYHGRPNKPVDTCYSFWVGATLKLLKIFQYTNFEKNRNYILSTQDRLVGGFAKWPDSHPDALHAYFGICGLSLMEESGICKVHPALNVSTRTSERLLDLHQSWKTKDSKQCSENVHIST
inactive: [1] -0.055 | [2] 0.021 | [3] -0.013 | [4] -0.004 | [5] 0.064

PPT2 isoform 3 (UniProt Q9UMR5)
inactive: [1] 0.01 | [2] -0.03 | [3] -0.046 | [4] -0.048 | [5] -0.08

PPP1R12B isoform 6 (UniProt O60237)
inactive: [1] 0.043 | [2] 0.033 | [3] 0.088 | [4] -0.145

PHLDB1 (UniProt Q86UU1)
inactive: [1] -0.006 | [2] 0.007 | [3] 0.054 | [4] -0.027 | [5] 0.036

PICALM (UniProt H0YEH1)
inactive: [1] 0.018 | [2] -0.027 | [3] -0.138 | [4] 0.075 | [5] -0.303

PPP1R14C (UniProt Q8TAE6)
inactive: [1] -0.019 | [2] 0.024 | [3] 0.051 | [4] -0.078 | [5] -0.147

PHKG2 (UniProt P15735)
Chain of UniProt P15735 (P15735 whole entry, looked up): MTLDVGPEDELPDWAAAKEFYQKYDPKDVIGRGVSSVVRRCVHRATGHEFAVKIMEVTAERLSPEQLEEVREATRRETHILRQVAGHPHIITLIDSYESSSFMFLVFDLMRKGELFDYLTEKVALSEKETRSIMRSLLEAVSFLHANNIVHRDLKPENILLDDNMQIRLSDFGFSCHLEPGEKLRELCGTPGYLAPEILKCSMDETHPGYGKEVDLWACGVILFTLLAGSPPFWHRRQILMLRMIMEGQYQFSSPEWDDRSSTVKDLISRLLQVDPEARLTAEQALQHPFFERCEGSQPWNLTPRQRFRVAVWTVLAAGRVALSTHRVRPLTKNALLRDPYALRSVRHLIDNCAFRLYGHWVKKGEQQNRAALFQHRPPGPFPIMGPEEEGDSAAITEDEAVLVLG
inactive: [1] 0.039 | [2] -0.038 | [3] -0.037 | [4] -0.002 | [5] -0.022

PTMA (UniProt P06454)
inactive: [1] 0.015 | [2] 0.018 | [3] 0.01 | [4] -0.004 | [5] 0.241

PYURF (UniProt Q96I23)
Chain of UniProt Q96I23 (Q96I23 whole entry, looked up): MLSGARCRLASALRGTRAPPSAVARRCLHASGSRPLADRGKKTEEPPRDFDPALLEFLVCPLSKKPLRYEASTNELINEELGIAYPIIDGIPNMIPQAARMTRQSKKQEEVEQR
inactive: [1] 0.03 | [2] 0.048 | [3] 0.126 | [4] 0.007 | [5] -0.091

PPP2R5B (UniProt Q15173)
inactive: [1] -0.08 | [2] -0.037 | [3] -0.024 | [4] -0.006 | [5] 0.066

PHF14 (UniProt O94880)
inactive: [1] 0.048 | [2] 0.025 | [3] -0.038 | [4] 0.019

PRRC2A (UniProt P48634)
inactive: [1] -0.047 | [2] 0.003 | [3] 0.001 | [4] 0.017 | [5] -0.02

PEX2 (UniProt P28328)
inactive: [1] -0.243 | [2] 0.053 | [3] -0.048 | [4] 0.116 | [5] -0.365

PRKCSH (UniProt K7ELL7)
inactive: [1] 0.045 | [2] -0.027 | [3] -0.157 | [4] -0.112 | [5] -0.048

PTMA isoform 2 (UniProt P06454)
inactive: [1] 0.098 | [2] -0.016

PDXDC1 (UniProt Q6P996)
Chain of UniProt Q6P996 (Q6P996 whole entry, looked up): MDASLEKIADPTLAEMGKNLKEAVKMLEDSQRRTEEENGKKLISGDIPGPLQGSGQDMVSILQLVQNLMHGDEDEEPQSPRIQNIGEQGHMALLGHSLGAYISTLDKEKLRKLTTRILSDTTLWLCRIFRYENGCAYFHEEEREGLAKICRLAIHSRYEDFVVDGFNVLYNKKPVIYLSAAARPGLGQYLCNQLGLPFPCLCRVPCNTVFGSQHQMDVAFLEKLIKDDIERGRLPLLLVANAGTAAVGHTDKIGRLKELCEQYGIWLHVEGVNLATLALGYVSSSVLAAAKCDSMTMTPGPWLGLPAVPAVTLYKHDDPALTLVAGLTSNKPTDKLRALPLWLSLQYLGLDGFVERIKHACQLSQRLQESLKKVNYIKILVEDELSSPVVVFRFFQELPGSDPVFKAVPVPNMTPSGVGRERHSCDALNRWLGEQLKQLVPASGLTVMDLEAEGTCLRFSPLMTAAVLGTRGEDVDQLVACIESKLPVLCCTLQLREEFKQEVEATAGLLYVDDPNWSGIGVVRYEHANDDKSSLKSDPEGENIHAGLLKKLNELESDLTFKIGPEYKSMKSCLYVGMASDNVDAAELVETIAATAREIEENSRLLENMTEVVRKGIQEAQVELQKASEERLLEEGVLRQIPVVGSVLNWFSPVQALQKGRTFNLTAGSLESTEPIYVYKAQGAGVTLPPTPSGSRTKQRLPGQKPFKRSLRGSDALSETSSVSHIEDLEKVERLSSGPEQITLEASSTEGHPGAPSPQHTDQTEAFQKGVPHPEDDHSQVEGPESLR
inactive: [1] 0.025 | [2] 0.022 | [3] 0.01 | [4] 0.02 | [5] 0.014

PLEKHF1 (UniProt Q96S99)
inactive: [1] -0.019 | [2] 0.034 | [3] 0.029 | [4] 0.01 | [5] 0.014

PIK3CG (UniProt P48736)
inactive: [1] -0.076 | [2] -0.065 | [3] 0.109 | [4] -0.047 | [5] -0.105

PRPF38A (UniProt Q8NAV1)
inactive: [1] 0.034 | [2] -0.055 | [3] -0.08 | [4] -0.024 | [5] -0.133

PPIL2 (UniProt Q13356)
inactive: [1] 0.036 | [2] 0.005 | [3] 0.029 | [4] 0.082 | [5] 0.011

PRMT7 (UniProt Q9NVM4)
inactive: [1] -0.002 | [2] -0.029 | [3] 0.009 | [4] -0.039 | [5] 0.014

PTPN2 (UniProt P17706)
inactive: [1] -0.031 | [2] 0.017 | [3] 0.023 | [4] 0.007 | [5] 0.012

PRPF6 (UniProt O94906)
inactive: [1] -0.006 | [2] 0.015 | [3] -0.012 | [4] -0.01 | [5] 0.04

PIP4K2A (UniProt P48426)
inactive: [1] -0.093 | [2] -0.053 | [3] -0.041 | [4] -0.05 | [5] -0.106

PI4K2B (UniProt Q8TCG2)
inactive: [1] -0.033 | [2] 0.048 | [3] 0.074 | [4] 0.068 | [5] 0.077

POLR2M (UniProt Q6EEV4)
Chain of UniProt Q6EEV4 (Q6EEV4 whole entry, looked up): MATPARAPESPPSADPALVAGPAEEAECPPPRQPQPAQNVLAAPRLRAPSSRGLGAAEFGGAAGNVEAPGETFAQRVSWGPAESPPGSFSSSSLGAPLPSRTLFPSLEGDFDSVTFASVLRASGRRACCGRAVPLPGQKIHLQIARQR
inactive: [1] 0.01 | [2] 0.042 | [3] -0.084 | [4] 0.132 | [5] 0.012

PI4K2A (UniProt Q9BTU6)
inactive: [1] 0.028 | [2] 0.056 | [3] -0.007 | [4] -0.002 | [5] 0.001

PLEKHO2 (UniProt Q8TD55)
inactive: [1] -0.158 | [2] 0.077 | [3] -0.076 | [4] -0.107 | [5] 0.043

PPME1 isoform 4 (UniProt Q9Y570)
inactive: [1] -0.004 | [2] 0.013 | [3] -0.019 | [4] 0.021 | [5] 0.007

PFKFB3 isoform 4 (UniProt Q16875)
inactive: [1] -0.04 | [2] 0.047 | [3] 0.057 | [4] 0.018 | [5] 0.041

PDE4DIP isoform 4 (UniProt Q5VU43)
inactive: [1] -0.102 | [2] 0.154 | [3] 0.018 | [4] -0.016 | [5] -0.015

PDS5A (UniProt Q29RF7)
inactive: [1] -0.049 | [2] -0.031 | [3] 0.017 | [4] -0.011 | [5] 0.019

PRAME (UniProt P78395)
inactive: [1] -0.009 | [2] 0.014 | [3] 0.014 | [4] -0.008 | [5] 0.026

PIP4K2B (UniProt P78356)
inactive: [1] -0.063 | [2] -0.078 | [3] -0.014 | [4] 0.036 | [5] -0.108

PRKCSH isoform 2 (UniProt P14314)
Chain of UniProt P14314 (P14314 whole entry, looked up): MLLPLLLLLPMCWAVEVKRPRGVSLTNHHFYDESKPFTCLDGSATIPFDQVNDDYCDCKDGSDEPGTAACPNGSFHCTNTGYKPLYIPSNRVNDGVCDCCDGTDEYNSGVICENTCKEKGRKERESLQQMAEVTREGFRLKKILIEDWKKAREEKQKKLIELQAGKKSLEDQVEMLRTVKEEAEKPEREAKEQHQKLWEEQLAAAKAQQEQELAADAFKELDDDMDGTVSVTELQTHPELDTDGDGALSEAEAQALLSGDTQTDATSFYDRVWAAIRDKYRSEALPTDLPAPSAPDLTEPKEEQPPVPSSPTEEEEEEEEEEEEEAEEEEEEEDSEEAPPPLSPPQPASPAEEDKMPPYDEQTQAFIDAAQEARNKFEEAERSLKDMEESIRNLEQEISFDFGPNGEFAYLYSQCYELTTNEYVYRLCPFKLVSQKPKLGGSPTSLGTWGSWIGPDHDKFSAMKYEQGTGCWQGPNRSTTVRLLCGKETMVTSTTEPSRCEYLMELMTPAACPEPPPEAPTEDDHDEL
inactive: [1] 0.084 | [2] -0.09 | [3] -0.067 | [4] -0.128 | [5] -0.33

PDCD10 (UniProt Q9BUL8)
Chain of UniProt Q9BUL8 (Q9BUL8 whole entry, looked up): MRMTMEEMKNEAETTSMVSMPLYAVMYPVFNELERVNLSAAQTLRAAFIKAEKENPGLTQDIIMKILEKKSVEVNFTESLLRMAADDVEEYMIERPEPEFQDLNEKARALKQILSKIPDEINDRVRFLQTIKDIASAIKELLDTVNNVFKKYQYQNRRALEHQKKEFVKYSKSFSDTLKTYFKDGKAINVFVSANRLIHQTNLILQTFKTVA
inactive: [1] -0.005 | [2] 0.02 | [3] -0.013 | [4] -0.042 | [5] -0.064

PLIN2 (UniProt Q99541)
inactive: [1] -0.138 | [2] 0.015 | [3] 0.021 | [4] -0.018 | [5] 0.014

POGK (UniProt Q9P215)
Chain of UniProt Q9P215 (Q9P215 whole entry, looked up): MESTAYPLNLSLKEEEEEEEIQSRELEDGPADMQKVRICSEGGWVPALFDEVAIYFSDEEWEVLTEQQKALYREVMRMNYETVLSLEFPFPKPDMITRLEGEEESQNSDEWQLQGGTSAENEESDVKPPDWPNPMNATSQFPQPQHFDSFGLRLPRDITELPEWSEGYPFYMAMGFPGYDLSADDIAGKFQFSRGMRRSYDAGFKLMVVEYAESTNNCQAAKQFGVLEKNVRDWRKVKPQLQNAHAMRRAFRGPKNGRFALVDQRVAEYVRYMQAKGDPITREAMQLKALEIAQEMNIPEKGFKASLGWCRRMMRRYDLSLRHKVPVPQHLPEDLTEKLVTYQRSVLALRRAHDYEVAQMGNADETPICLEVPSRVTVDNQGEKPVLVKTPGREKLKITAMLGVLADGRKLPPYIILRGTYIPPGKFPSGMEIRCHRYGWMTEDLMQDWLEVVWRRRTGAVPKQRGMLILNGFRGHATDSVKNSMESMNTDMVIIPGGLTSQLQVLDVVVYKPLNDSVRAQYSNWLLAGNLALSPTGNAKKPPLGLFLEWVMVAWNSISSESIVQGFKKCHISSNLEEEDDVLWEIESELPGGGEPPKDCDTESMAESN
inactive: [1] -0.142 | [2] 0.13 | [3] -0.008 | [4] 0.016 | [5] -0.068
